About 79,000 compounds went through this panel and 15% of them were active in at least one assay; those are over-represented in the sample as a whole. Active and inactive are the calls of the source. Rule as the data show it: active = growth inhibition above about 70%; inactive = the rest.
Columns and labels:
[1] = NCI Yeast Anticancer Drug Screen. Data for the mlh1 strain (AID 171);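 also: 0% = growth of vehicle-treated control cultures of the same strain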; conditions: S. cerevisiae mlh1 strain growth inhibition, stronger effect = higher value
How it was run: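 A yeast strain with a defined genetic lesion serves as the test organism. Cultures receive compound or vehicle, and growth is measured.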

[2] = NCI Yeast Anticancer Drug Screen. Data for the sgs1 strain (AID 173);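 also: 0% = growth of vehicle-only control cultures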; conditions: S. cerevisiae sgs1 mutant, stronger effect = higher value
How it was run: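 A genetically defined yeast mutant is incubated with the test compound, and its growth is compared to that of the same strain given vehicle.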

[3] = NCI Yeast Anticancer Drug Screen. Data for the mlh1 rad18 strain (AID 175); conditions: S. cerevisiae mlh1 rad18 strain growth inhibition, stronger effect = higher value
How it was run: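 Steps: expose repair-defective yeast to compound; measure growth; express inhibition against vehicle-treated controls.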

[4] = NCI Yeast Anticancer Drug Screen. Data for the rad18 strain (AID 177); conditions: S. cerevisiae rad18 mutant growth inhibition, stronger effect = higher value
How it was run: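 Measured value is growth inhibition of a yeast strain bearing a DNA repair alteration, referenced to vehicle-treated cells.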

[5] = NCI Yeast Anticancer Drug Screen. Data for the wt1 strain (AID 149);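 also: 0% = growth of vehicle-treated wt1 cultures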; conditions: S. cerevisiae wt1 strain (SPY 50644) growth inhibition, stronger effect = higher value
How it was run: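 Yeast wt1 strain exposed to compounds; growth inhibition measured relative to vehicle-treated controls.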

[6] = NCI Yeast Anticancer Drug Screen. Data for the rad50EPP+ strain (AID 151);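 also: 0% = growth of vehicle-treated control cultures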; conditions: S. cerevisiae rad50 mutant strain, stronger effect = higher value
How it was run: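 Read-out is yeast growth inhibition relative to vehicle; cells used were the rad50EPP+ strain.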

[7] = NCI Yeast Anticancer Drug Screen. Data for the mgt1 strain (AID 153); conditions: S. cerevisiae mgt1 mutant growth inhibition, stronger effect = higher value
How it was run: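 Measured: inhibition of mgt1 yeast growth by compound, normalized to vehicle-treated cultures.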

[8] = NCI Yeast Anticancer Drug Screen. Data for the rad50 strain (AID 155);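 also: 0% = growth of vehicle-only cultures of the same strain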; conditions: S. cerevisiae rad50 strain growth inhibition, stronger effect = higher value
How it was run: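 Yeast carrying a defined DNA repair defect were exposed to test compounds, and growth was compared with vehicle-treated controls to give percent inhibition.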

[9] = NCI Yeast Anticancer Drug Screen. Data for the mec2-1 strain (AID 157); conditions: S. cerevisiae mec2-1 strain, stronger effect = higher value
How it was run: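 Using mec2-1 yeast: add compound, measure growth, express inhibition versus vehicle-treated cultures.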

[10] = NCI Yeast Anticancer Drug Screen. Data for the rad14 strain (AID 159);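 also: 0% = growth of vehicle-treated control cultures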; conditions: S. cerevisiae rad14 strain growth inhibition, stronger effect = higher value
How it was run: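 Yeast cells carrying a defined DNA-repair defect were exposed to compounds, and growth inhibition was calculated relative to vehicle-treated control cultures.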

[11] = NCI Yeast Anticancer Drug Screen. Data for the sgs1 mgt1 strain (AID 161);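 also: 0% = growth of cultures given vehicle only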; conditions: S. cerevisiae sgs1 mgt1 strain, stronger effect = higher value
How it was run: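 Compounds are added to genetically altered yeast, and growth is compared with cultures given vehicle alone to give percent inhibition.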

[12] = NCI Yeast Anticancer Drug Screen. Data for the CLN2oe strain (AID 163);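 also: 0% = growth of vehicle-only control cultures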; conditions: S. cerevisiae CLN2oe strain, stronger effect = higher value
How it was run: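 Whole-cell yeast growth assay. A strain engineered for altered cell-cycle control received compound, and inhibition relative to vehicle-treated cultures was recorded.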

[13] = NCI Yeast Anticancer Drug Screen. Data for the cln2 rad14 strain (AID 165);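 also: 0% = growth equal to vehicle treated cultures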; conditions: S. cerevisiae cln2 rad14 strain, stronger effect = higher value
How it was run: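 Yeast strain cln2 rad14, bearing defects in cell cycle control and DNA repair, serves as the test system; values reflect growth inhibition compared with vehicle.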

[14] = NCI Yeast Anticancer Drug Screen. Data for the bub3 strain (AID 167); conditions: S. cerevisiae bub3 mutant strain, stronger effect = higher value
How it was run: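 Compounds were applied to a genetically altered yeast strain carrying a cell-cycle control defect. Growth inhibition was scored against vehicle-treated controls.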

[15] = NCI Yeast Anticancer Drug Screen. Data for the wt2 strain (AID 169);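 also: 0% = growth of vehicle-treated yeast cultures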; conditions: S. cerevisiae wt2 strain growth inhibition, stronger effect = higher value
How it was run: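 Treated yeast vs. vehicle-treated yeast: growth inhibition determined.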

[16] = at 5.0 µM (retest, dose inferred, filed as 0.5)
[17] = at 50.0 µM (retest, dose inferred, filed as 5.0)

Measured: growth inhibition

CN(C)c1ccc(/C=C/c2ccnc3ccc4ccccc4c23)cc1
inactive: [1]; at 1.2 µM -8% | [1]; at 3.7 µM 0% | [1]; at 11.0 µM 45% | [1]; at 33.0 µM 67% | [1]; at 100.0 µM 68% | [2]; at 1.2 µM -3% | [2]; at 3.7 µM 11% | [2]; at 11.0 µM 67% | [2]; at 100.0 µM 68% | [3]; [16] -3% | [3]; [17] 37% | [4]; at 1.2 µM 2% | [4]; at 3.7 µM 20%
active: [2]; at 33.0 µM 77% | [3]; at 50.0 µM 72% | [4]; at 11.0 µM 75% | [4]; at 33.0 µM 84% | [4]; at 100.0 µM 75%

COc1ccc2c(Cc3c4ccccc4cc4ccccc34)cncc2c1O
inactive: [5]; at 1.2 µM 2% | [5]; at 3.7 µM 4% | [5]; at 11.0 µM 12% | [5]; at 33.0 µM 56% | [6]; at 1.2 µM 4% | [6]; at 3.7 µM 18% | [6]; at 11.0 µM 41% | [6]; at 33.0 µM 68% | [7]; at 1.2 µM 3% | [7]; at 3.7 µM 6% | [7]; at 11.0 µM 11% | [7]; at 33.0 µM 42% | [8]; at 1.2 µM 4% | [8]; at 3.7 µM 6% | [8]; [16] 51% | [8]; at 11.0 µM 26% | [8]; at 33.0 µM 68% | [9]; at 1.2 µM 4% | [9]; at 3.7 µM 7% | [9]; [16] 19% | [9]; at 11.0 µM 12% | [9]; at 33.0 µM 33% | [10]; at 1.2 µM 6% | [10]; at 3.7 µM 7% | [10]; at 11.0 µM 27% | [11]; [16] 30% | [12]; at 1.2 µM 5% | [12]; at 3.7 µM 7% | [12]; at 11.0 µM 9% | [12]; at 33.0 µM 18% | [12]; at 100.0 µM 68% | [13]; [16] -2% | [14]; at 1.2 µM 5% | [14]; at 3.7 µM 8% | [14]; [16] 8% | [14]; at 11.0 µM 19% | [14]; at 33.0 µM 45% | [15]; at 1.2 µM 1% | [15]; at 3.7 µM 4% | [15]; at 11.0 µM 18% | [1]; at 1.2 µM 4% | [1]; at 3.7 µM 7% | [1]; at 11.0 µM 15% | [1]; at 33.0 µM 60% | [2]; at 1.2 µM 2% | [2]; at 3.7 µM 8% | [2]; at 11.0 µM 36% | [4]; at 1.2 µM 9% | [4]; at 3.7 µM 4% | [4]; at 11.0 µM 25%
active: [5]; at 100.0 µM 93% | [6]; at 100.0 µM 80% | [7]; at 100.0 µM 93% | [8]; [17] 98% | [8]; at 50.0 µM 93.9% | [8]; at 100.0 µM 90% | [9]; [17] 97% | [9]; at 50.0 µM 91.5% | [9]; at 100.0 µM 86% | [10]; at 33.0 µM 95% | [10]; at 100.0 µM 93% | [11]; [17] 95% | [11]; at 50.0 µM 92.8% | [13]; [17] 96% | [13]; at 50.0 µM 80.2% | [14]; [17] 97% | [14]; at 50.0 µM 87.7% | [14]; at 100.0 µM 85% | [15]; at 33.0 µM 91% | [15]; at 100.0 µM 93% | [1]; at 100.0 µM 91% | [2]; at 33.0 µM 89% | [2]; at 100.0 µM 91% | [3]; [16] 80% | [3]; [17] 97% | [3]; at 50.0 µM 95.6% | [4]; at 33.0 µM 86% | [4]; at 100.0 µM 88%

CCCCCCCCCCCCOC1C(COCCN2CCCC2)OC2OC(C)(C)OC21 (centres undefined)
inactive: [5]; at 1.2 µM 23% | [5]; at 3.7 µM 15% | [6]; at 1.2 µM 36% | [6]; at 3.7 µM 27% | [6]; at 11.0 µM 2% | [7]; at 1.2 µM 3% | [7]; at 3.7 µM 2% | [8]; at 1.2 µM 5% | [8]; at 3.7 µM 1% | [8]; [16] 13% | [9]; at 1.2 µM 18% | [9]; at 3.7 µM 11% | [9]; [16] 2% | [10]; at 1.2 µM 11% | [10]; at 3.7 µM 14% | [11]; [16] 19% | [12]; at 1.2 µM -5% | [12]; at 3.7 µM 23% | [13]; [16] 42% | [14]; at 1.2 µM -18% | [14]; at 3.7 µM -16% | [14]; [16] 29% | [15]; at 1.2 µM -13% | [15]; at 3.7 µM -28% | [2]; at 1.2 µM 22% | [2]; at 3.7 µM 21% | [3]; [16] 16% | [4]; at 1.2 µM 37% | [4]; at 3.7 µM 27%
active: [5]; at 11.0 µM 93% | [5]; at 33.0 µM 99% | [5]; at 100.0 µM 99% | [6]; at 33.0 µM 97% | [6]; at 100.0 µM 98% | [7]; at 11.0 µM 97% | [7]; at 33.0 µM 98% | [7]; at 100.0 µM 98% | [8]; at 11.0 µM 98% | [8]; at 33.0 µM 98% | [8]; [17] 99% | [8]; at 50.0 µM 93% | [8]; at 100.0 µM 98% | [9]; at 11.0 µM 97% | [9]; at 33.0 µM 99% | [9]; [17] 99% | [9]; at 50.0 µM 93.4% | [9]; at 100.0 µM 98% | [10]; at 11.0 µM 98% | [10]; at 33.0 µM 98% | [10]; at 100.0 µM 98% | [11]; [17] 99% | [11]; at 50.0 µM 90.2% | [12]; at 11.0 µM 71% | [12]; at 33.0 µM 98% | [12]; at 100.0 µM 98% | [13]; [17] 97% | [13]; at 50.0 µM 90.3% | [14]; at 11.0 µM 96% | [14]; at 33.0 µM 98% | [14]; [17] 98% | [14]; at 50.0 µM 88.5% | [14]; at 100.0 µM 98% | [15]; at 11.0 µM 78% | [15]; at 33.0 µM 98% | [15]; at 100.0 µM 98% | [2]; at 11.0 µM 97% | [2]; at 33.0 µM 98% | [2]; at 100.0 µM 98% | [3]; [17] 99% | [3]; at 50.0 µM 90% | [4]; at 11.0 µM 97% | [4]; at 33.0 µM 98% | [4]; at 100.0 µM 97%

Reference: PubChem BioAssay (NCI)
